{"source": "PubChem BioAssay (NCATS)", "note": "Inconclusive results are not listed. Values without a mark were called inactive. The source made the active and inactive calls. Calls come from the whole dose curve; as a rule, active = well fitted inhibition curve with a large enough effect; inconclusive = small, poorly fitted or top-dose-only effect; inactive = no such curve, though single readings can be large or run the other way. Potency is the fitted concentration of half-maximal effect.", "data": [{"assay": "BET inhibitor-based combinations targeting novel dependencies in MECOM-rearranged (r) AML: MV-4-11 cell line (AID 2202233); note: nearly all actives have a fitted effect of over 45% in size;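 for viability, % of control: plate controls were DMSO for no effect and blank wells for full effect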", "settings": "MV-4-11 AML viability, CellTiter-Glo luminescence, 48 h; series mostly up to 46 µM", "source_text": "Ecotropic viral insertion site 1 (EVI1) is located on chromosome 3q26.2 as part of the MECOM (MDS and EVI1 complex) locus. Under normal hematopoiesis, EVI1 is a regulator of hematopoietic stem cell maintenance and self-renewal and EVI1 levels decrease as the cells differentiate. In approximately 5-10% of de novo acute myeloid leukemia (AML) EVI1 is aberrantly expressed, including Chromosomal inv(3)(q21;q26.2) or t(3;3)(q21;q26.2) alterations (MECOM-r) that account for about 50% of AML with EVI1 overexpression 31. AMLs with high levels of EVI1 have a poor prognosis and an overall survival time averaging between 10-14 months. EVI1 overexpression confers resistance in leukemia cells, highlighting the need to develop new targeted therapies for EVI1 overexpressing AMLs. Here, we performed an unbiased chemical drug screening by evaluating the single agent activity of a collection of 2,480 oncology-focused, approved and investigational drugs (NCATS Mechanism Interrogation Plates, MIPE v5.0) against a panel of seven AML cell lines. These included four MECOM-r cell-lines (AML-191, AML-194, UCSD-AML1 and HNT-34) and three non-MECOM-r AMLs (MV4-11, OCI-AML3 and SET-2). Exploiting the mechanistic redundancy built in the library, we identified target-level sensitivities in MECOM-r AML cells and relative activity as compared to other AML subtypes.\nA collection of 2480 mechanistically annotated dugs (MIPE v5.0) was used to screen four 3q26.2 rearranged AML cell lines and three non-3q26.2 rearranged AML cell lines. This library purposely exploits redundancy by including multiple inhibitors of key onco-targets, while simultaneously encompassing mechanistic diversity, targeting more than 800 distinct mechanisms of action. Briefly, cells were seeded in 5 uL of growth media using a Multidrop Combi dispenser into 1536 well white polystyrene tissue culture treated plates (Corning) at a density of 500cells/well. For each cell-line, for each of the 2480 drugs in MIPE v5.0 library, an 11-point dose curve was generated via a 1536 pin-tool. Plates were incubated for 48 hr at standard incubator conditions, covered by a stainless steel gasketed lid to prevent evaporation. Cell viability was determined by luminescence based, Cell Titer Glo assay (Promega). In detail, 3 uL of Cell Titer Glo were added to each well and plates were incubated at room temperature for 15 min with a stainless-steel lid in place. Luminescence readings were taken using a Viewlux (PerkinElmer) with a 2 s exposure time per plate. Compound dose-response curves were normalized to DMSO and empty well controls on each plate. Quantitative drug activity data from dose-response curves was determined utilizing area Under the Curve (AUC) and Z-transformed AUC (Z-AUC, a mean-centering transformation applied to each individual cell-line screened).", "values": [{"compound": "CN(C)CCOC(c1ccccc1)c1ccccc1", "Potency": "inactive"}, {"compound": "Cc1ccccc1C(C(=O)NC1CCCCC1)N(C(=O)CNc1ccc(C#N)cc1)c1cccc(F)c1", "note": "(stereo not given)", "Potency": "inactive"}, {"compound": "c1cc(-c2cnn3cc(-c4ccc(N5CCNCC5)cc4)cnc23)c2cccnc2c1", "Potency": "3.32 µM (active)"}, {"compound": "CC(C)c1noc(N2CCC(COc3ccc(-c4ccc(S(C)(=O)=O)cc4)nc3)CC2)n1", "Potency": "2.35 µM (active)"}, {"compound": "C[C@@H]1CN(CC(=O)Nc2ccc3c(c2)Cc2cccc(-c4cc(=O)cc(N5CCOCC5)o4)c2S3)C[C@H](C)O1", "Potency": "14.8 µM (active)"}, {"compound": "O=c1cc(-c2ccccc2)oc2cc(O)cc(O)c12", "Potency": "16.6 µM (active)"}, {"compound": "CS(=O)(=O)N1CCC(NC(=O)c2[nH]ncc2NC(=O)c2c(Cl)cccc2Cl)CC1", "Potency": "0.59 µM (active)"}, {"compound": "CC(C)Oc1ccc2c(=O)c(-c3ccccc3)coc2c1", "Potency": "inactive"}, {"compound": "C[C@@H]1CN(c2c(F)c(N)c3c(=O)c(C(=O)O)cn(C4CC4)c3c2F)C[C@H](C)N1", "Potency": "inactive"}, {"compound": "COc1ccc(/C=C/C(=O)Nc2ccccc2C(=O)O)cc1OC", "Potency": "inactive"}, {"compound": "CN1CCC(COc2cnc(-c3cccc(Cn4nc(-c5cccc(C#N)c5)ccc4=O)c3)nc2)CC1", "Potency": "5.9 µM (active)"}, {"compound": "O=C(Nc1c(Cl)cncc1Cl)c1ccc(OC(F)F)c(OCC2CC2)c1", "Potency": "inactive"}, {"compound": "O=C(NC1CCNCC1)c1[nH]ncc1NC(=O)c1c(Cl)cccc1Cl", "Potency": "0.662 µM (active)"}, {"compound": "CCC(=O)O[C@]1(C(=O)CCl)[C@@H](C)C[C@H]2[C@@H]3CCC4=CC(=O)C=C[C@]4(C)[C@@]3(F)[C@@H](O)C[C@@]21C", "Potency": "20.9 µM (active)"}, {"compound": "CN(C)C/C=C/C(=O)Nc1ccc(C(=O)Nc2cccc(Nc3ncc(Cl)c(-c4c[nH]c5ccccc45)n3)c2)cc1", "Potency": "0.0468 µM (active)"}, {"compound": "O=C(Nc1cccnc1)N1CCC(Cc2cccc(Oc3ccc(C(F)(F)F)cn3)c2)CC1", "Potency": "5.9 µM (active)"}, {"compound": "COc1cccc([C@@H](C)NCCCc2ccccc2Cl)c1", "Potency": "20.9 µM (active)"}, {"compound": "Cn1ccc2cc3c(cc21)CCN3C(=O)Nc1cccnc1", "Potency": "inactive"}, {"compound": "Nc1nc(NCCNc2ncc(-n3ccnc3)c(-c3ccc(Cl)cc3Cl)n2)ccc1[N+](=O)[O-]", "Potency": "8.33 µM (active)"}, {"compound": "COc1cc2c(Nc3ccc(NC(=O)c4ccccc4)cc3)ncnc2cc1OCCCN1CCOCC1", "Potency": "1.66 µM (active)"}, {"compound": "COc1ccc(CCN(C)CCCOc2ccc(S(=O)(=O)c3[nH]c4ccccc4c3C(C)C)cc2)cc1OC", "Potency": "11.8 µM (active)"}, {"compound": "CC(C)C(=O)Nc1ncc(-c2cc(C(F)F)nn2-c2c(Cl)cccc2Cl)s1", "Potency": "20.9 µM (active)"}, {"compound": "NS(=O)(=O)c1cc2c(cc1Cl)NCNS2(=O)=O", "Potency": "inactive"}, {"compound": "CCN(CC)CCCC(C)Nc1ccnc2cc(Cl)ccc12", "note": "(stereo not given)", "viability, % of control": "101% [at 8.46 µM]"}, {"compound": "CN1CCN(c2ccc(OC(F)(F)F)c(Nc3ncc4c(n3)-c3c(c(C(N)=O)nn3CCO)CC4)c2)CC1", "Potency": "0.0934 µM (active)"}, {"compound": "O=C1CCc2ccc(OCCCCN3CCN(c4cccc(Cl)c4Cl)CC3)cc2N1", "Potency": "16.6 µM (active)"}, {"compound": "COc1nc(C)cnc1NS(=O)(=O)c1cccnc1-c1ccc(-c2nnco2)cc1", "Potency": "inactive"}, {"compound": "Cc1[nH]c(=O)c(C#N)cc1-c1ccc2nccn2c1", "Potency": "inactive"}, {"compound": "O=C1NC(=O)C(c2c[nH]c3ccccc23)=C1c1c[nH]c2ccccc12", "Potency": "2.63 µM (active)"}, {"compound": "CN1CCc2c(c3ccccc3n2Cc2ccc(C(=O)NO)cc2)C1", "Potency": "20.9 µM (active)"}, {"compound": "Cc1nc([C@](C)(O)CO)sc1-c1cnc(N)c(O[C@H](C)c2cc(F)ccc2-n2nccn2)c1", "Potency": "6.61 µM (active)"}, {"compound": "Cc1nc(-c2cccnc2)sc1C(=O)Nc1ccccc1-c1cn2c(CN3CCOCC3)csc2n1", "Potency": "inactive"}, {"compound": "Cc1nnc(C(=O)NC(C)(C)c2nc(C(=O)NCc3ccc(F)cc3)c(O)c(=O)n2C)o1", "Potency": "inactive"}, {"compound": "CC[C@H](C)n1cc(C)c2c(C(=O)NCc3c(C)cc(C)[nH]c3=O)cc(-c3ccc(N4CCNCC4)nc3)cc21", "Potency": "18.6 µM (active)"}, {"compound": "CCC(C)(C)C(=O)O[C@H]1C[C@@H](C)C=C2C=C[C@H](C)[C@H](CC[C@@H]3C[C@@H](O)CC(=O)O3)[C@H]21", "Potency": "18.6 µM (active)"}, {"compound": "CN1C2CCC1CC(OC(=O)C(CO)c1ccccc1)C2", "note": "(stereo not given)", "Potency": "inactive"}, {"compound": "Cc1noc2c1-c1ccccc1C(c1ccc(Cl)cc1)=N[C@H]2CC(N)=O", "Potency": "0.525 µM (active)"}, {"compound": "CN1c2ccccc2C(=O)N2CCc3c([nH]c4ccccc34)C21", "note": "(stereo not given)", "Potency": "3.32 µM (active)"}, {"compound": "CCc1nc(N)nc(N)c1-c1ccc(Cl)cc1", "Potency": "14.8 µM (active)"}, {"compound": "CCN(c1ccccc1)c1cc(NC)[n+](C)c(C)n1", "Potency": "inactive"}]}]}
